Only some compounds are listed: those with a hit (about 2.4% of all), similar ones and a draw of the others.
Pf gamet viab = kills late stage P. falciparum gametocytes; P. falciparum stage V gametocytes, ATP luminescence, 24 h; inhibition, % at 10.9 µM; 0.065% of 150,000 active; AID 743093;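 active = inhibition above the mean plus 3 SD of compounds within the control limits, set per campaign, cut at about 38% in these data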;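 note: 0% = DMSO wells and 100% = medium only without gametocytes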
MEKK2wt PB1 HTS = raises or lowers MEK5 binding to wildtype human MEKK2 PB1 domain | AID 1531 | bead flow cytometry, Alexa488-MEK5 binding to MEKK2 WT; actives lie on both sides | Q9Y2U5 | 1.1% of 290,000 active | binding response (% of control), % at 10 µM; in the data active = binding response below about 67% or above about 130%
Arbovirus anti = arbovirus infection inhibition. inhibition, % at 10 µM. 0.37% of 200,000 active. arbovirus infection cell-based antiviral screen; in the data active = inhibition above about 30%
MEKK3 PB1 HTS = modulators (inhibitors or enhancers) of MEK5 binding to human MEKK3 PB1 domain; Q99759; bead-based flow cytometry, Alexa488-MEK5 binding to MEKK3; actives lie on both sides; 0 = blocked by unlabeled MEK5, 100 = vehicle; binding response (% of control), % at 10 µM; 1.4% of 290,000 active; AID 1529;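 active = binding response more than 3 SD above or below the average of its plate-row segment, actives on both sides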;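 note: Alexa488 bead fluorescence after subtracting the streptavidin-only scavenger bead signal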
Target sequence (Q99759 whole entry, looked up, the tested form may be a part): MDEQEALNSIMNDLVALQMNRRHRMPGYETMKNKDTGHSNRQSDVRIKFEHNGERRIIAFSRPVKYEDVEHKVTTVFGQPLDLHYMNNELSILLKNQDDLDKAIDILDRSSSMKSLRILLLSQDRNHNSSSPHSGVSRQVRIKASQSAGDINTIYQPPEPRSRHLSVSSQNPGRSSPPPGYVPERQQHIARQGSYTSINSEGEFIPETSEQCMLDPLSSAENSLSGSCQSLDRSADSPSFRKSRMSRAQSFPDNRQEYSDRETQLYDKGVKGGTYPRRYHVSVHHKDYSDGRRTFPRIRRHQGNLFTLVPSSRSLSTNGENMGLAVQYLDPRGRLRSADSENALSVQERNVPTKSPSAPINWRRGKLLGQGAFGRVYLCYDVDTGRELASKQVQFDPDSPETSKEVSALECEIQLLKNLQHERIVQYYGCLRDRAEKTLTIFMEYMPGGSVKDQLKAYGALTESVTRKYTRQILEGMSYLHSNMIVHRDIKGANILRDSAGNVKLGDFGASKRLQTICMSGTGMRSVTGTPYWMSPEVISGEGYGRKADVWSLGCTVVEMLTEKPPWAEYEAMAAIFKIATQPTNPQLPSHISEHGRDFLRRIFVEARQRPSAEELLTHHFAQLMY
MEKK2 mut-MEK5 = signal of MEK5 binding to mutant human MEKK2 PB1 domain; bead flow cytometry, Alexa488-MEK5 binding to MEKK2 mutant; percent response, % at 10 µM; 0.35% of 290,000 active; in the data active = percent response above about 24%, passing the limit was not always enough
MEKK2wt confirm = raises or lowers MEK5 binding to wildtype human MEKK2, retest. binding response (% of control), % at 10 µM. 2.4% of 5,900 active. shares compounds with MEKK3 PB1 HTS. bead flow cytometry, Alexa488-MEK5 binding to MEKK2 WT; actives lie on both sides; in the data active = binding response below about 16% or above about 210%; inactive = in between
MEKK2mut-MEK5 = signal of MEK5 binding to mutant human MEKK2, retest | percent response, % at 10 µM | shares compounds with MEKK3 PB1 HTS | bead flow cytometry, Alexa488-MEK5 binding to MEKK2 mutant | AID 1893 | 2% of 5,900 active; in the data active = percent response mostly above about 71%, no sharp cut-off; inactive = mostly below about 38%;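 note: higher means compound restores mutant binding toward wildtype level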
MEKK3-MEK5 inh = confirmation of inhibitors of MEK5 binding to human MEKK3; shares compounds with MEKK3 PB1 HTS; bead flow cytometry, Alexa488-MEK5 binding to MEKK3; stronger effect = lower value; binding response (% of control), % at 10 µM; 1.8% of 5,900 active;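 active = binding response below 72% of control, or above a set upper limit, though filed actives all read lower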;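 note: 100% = DMSO only wells and 0% = binding blocked by excess unlabeled MEK5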
* marks the source's active call; other numbers are inactive results; · = no result given; [ ] = remark or other dose.

SMILES	Pf gamet viab	MEKK2wt PB1 HTS	Arbovirus anti	MEKK3 PB1 HTS	MEKK2 mut-MEK5	MEKK2wt confirm	MEKK2mut-MEK5	MEKK3-MEK5 inh
Cc1ccn2c(NC(=O)c3cccs3)c(-c3ccccc3)nc2c1	10.9	98.0	8.4	95.0	5.0	·	·	·
N=c1c2c(-c3ccccc3)c(-c3ccccc3)n(Cc3ccco3)c2ncn1CCCN1CCOCC1	-1.0	149.0*	-33.6	116.0	6.0	127.0	10.0	95.0
COC(=O)c1cc(-c2cccs2)nn1-c1ccccc1	-9.0	87.0	4.0	99.0	-7.0	·	·	·
COc1ccc(N=C2NC(=O)/C(=C\C=C\c3ccco3)S2)cc1	-41.1	90.0	2.4	99.0	-9.0	·	·	·
O=C(N/N=C/c1ccccc1F)NC1CCCCC1	6.0	105.0	-6.9	140.0*	1.0	69.0	-17.0	68.0*
CC(=O)C1=C(O)C(=O)N(c2nccs2)C1c1ccccc1F (centres undefined)	2.0	101.0	·	96.0	-6.0	·	·	·
COC(=O)c1cc(C)cc(=O)o1	-4.6	99.0	·	100.0	-1.0	·	·	·
Cc1cccc(C)c1NC(=O)C1(N(Cc2ccco2)C(=O)Cn2nnnc2N)CCCCC1	6.7	102.0	1.8	108.0	0.0	·	·	·
CN(C)/C=N/c1nc2nccc(-c3ccccc3)n2n1	0.9	56.0	1.3	47.0*[inhibitor]	-16.0	93.0	-6.0	90.0
Cc1ccc(S(=O)(=O)N2CCC(C(=O)NCCN3CCCCCC3)CC2)cc1	·	170.0*	-4.9	96.0	34.0*	121.0	7.0	94.0
COc1ccc(NC(=O)NCCN2CCc3ccccc3C2)cc1	-30.8	101.0	-0.6	87.0	-14.0	·	·	·
COc1cc(N(Cc2ccccc2)Cc2ccccc2)c2ncn(C(C)C)c2c1	13.0	·	·	·	·	·	·	·
C=CCN(Cc1cc(OC)ccc1OC)C(=O)c1cc2ccc(OC)cc2[nH]1	·	94.0	·	97.0	2.0	·	·	·
O=C(NCCCO)c1ccc(CSc2nc3ccccc3c(=O)[nH]2)cc1	3.0	113.0	·	128.0*	24.0	109.0	9.0	102.0
Cc1ccc2c(c1)c(C)c(C)n2CC(O)Cn1nc(C)cc1C (centres undefined)	7.0	39.0*[inhibitor]	9.3	110.0	3.0	100.0	1.0	102.0
Cc1cc(C)nc(-n2ncc3c2CC(c2ccccc2C)CC3=O)n1 (centres undefined)	·	103.0	6.3	137.0*	0.0	103.0	0.0	102.0
O=C(Cn1c(O)c(/C=C2\C=Nc3ccccc32)sc1=O)Nc1ccc2c(c1)OCO2	·	80.0	-9.4	79.0*[inhibitor]	-4.0	104.0	12.0	102.0
COc1ccccc1NC(=S)N1CCOCC1	·	99.0	-6.7	73.0*[inhibitor]	0.0	100.0	1.0	104.0
CCOC(=O)Cc1nc2ccccc2[nH]1	23.0	106.0	6.6	109.0	6.0	·	·	·
CCOC(=O)c1ccc(-c2ccc(/C=N/NC(=O)CN(c3cccc(C)c3)S(C)(=O)=O)o2)cc1	·	107.0	9.7	101.0	9.0	·	·	·
CCc1c(C)nc2c(Br)cccc2c1SCCC#N	2.1	102.0	12.1	143.0*	2.0	102.0	-2.0	101.0
COc1ccc(-c2csc(N(CCCN(C)C)C(=O)c3ccc(F)cc3)n2)cc1	11.6	140.0*	·	111.0	25.0*	124.0	11.0	102.0
COc1ccc(F)cc1S(=O)(=O)NCc1ccccc1	·	93.0	-3.2	72.0*[inhibitor]	0.0	100.0	-6.0	101.0
CCOC(=O)NC(NCc1ccccc1)(C(F)(F)F)C(F)(F)F	-9.1	111.0	5.4	137.0*	1.0	105.0	4.0	105.0
CCOc1cc(CNC2CCCC2)cc(Cl)c1OCc1ccc(F)cc1	·	144.0*	-52.1	101.0	14.0	149.0	26.0	97.0
SMILES	Pf gamet viab	MEKK2wt PB1 HTS	Arbovirus anti	MEKK3 PB1 HTS	MEKK2 mut-MEK5	MEKK2wt confirm	MEKK2mut-MEK5	MEKK3-MEK5 inh
COc1ccc(NC(=O)C2CCC(C)(C(=O)O)C2(C)C)cc1 (centres undefined)	15.0	94.0	9.3	96.0	-4.0	·	·	·
NCCCC[C@@H]1NC(=O)c2cc([N+](=O)[O-])cc(F)c2NCCCC[C@@H](C(N)=O)NC(=O)CNC1=O	19.2	135.0*	0.5	113.0	12.0	104.0	2.0	103.0
Cc1cccc(C)c1NC(=O)CS(=O)CC(=O)NC1CCCc2ccccc21 (centres undefined)	·	128.0	-4.4	132.0*	6.0	99.0	-3.0	100.0
CC(=O)CCc1c(C)nc2ccc(C)cc2c1Cl	-0.5	117.0	-2.6	122.0	1.0	·	·	·
CC(C)(C)c1ccc(NNC(=O)C2CCC2)cc1	-3.8	104.0	·	107.0	11.0	·	·	·
COC(=O)Cn1c(=NC(=O)c2ccc(Cl)s2)sc2cc(F)ccc21	15.3	102.0	-5.8	134.0*	0.0	99.0	-1.0	98.0
COCCOC(=O)c1c(C)oc2ccc(NS(=O)(=O)c3ccc(C)cc3)cc12	-19.7	119.0	·	135.0*	29.0	102.0	4.0	105.0
N#Cc1ccc(S(=O)(=O)NC2CCCCNC2=O)cc1 (centres undefined)	·	106.0	·	103.0	4.0	·	·	·
CCO[C@H]1OC(C(=O)NC2CC2)=C[C@@H](C2CC2)[C@@H]1CCCO	·	105.0	5.5	104.0	5.0	·	·	·
Brc1c(CSc2nc3ccccc3s2)nc2ncccn12	4.0	109.0	7.3	99.0	15.0	·	·	·
COc1ccc(C(=O)Nc2cccc(C(=O)Nc3cc(C)ccn3)c2)cc1	-1.3	·	·	·	·	·	·	·
CC(NC(=O)CN(c1ccccc1F)S(C)(=O)=O)c1ccccc1 (centres undefined)	8.7	106.0	·	107.0	27.0*	107.0	-1.0	102.0
O=C(Nc1cc(-c2ccccc2)[nH]n1)c1ccccc1F	-2.6	38.0*[inhibitor]	·	35.0*[inhibitor]	-48.0	104.0	5.0	102.0
COc1ccc(C)cc1NC(=S)NC(C)c1ccc(OC)c(OC)c1 (centres undefined)	-1.2	96.0	6.7	97.0	-3.0	·	·	·

Screens (PubChem BioAssay)
